“And” between values parts separate entries of the source, which are not always exact repeats. Identical values can stand only once. About 83,000 compounds went through this panel and 20% of them were active in at least one assay; those are over-represented in the sample as a whole.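 Treatment: one concentration, 48 hours, 96-well format. Scoring: percent growth, with anything below 10 considered active.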 The source made the active and inactive calls.

One test has as its system OVCAR-8 ovarian. In words: NCI-60 one-dose screen, 48 h (100 = growth as untreated, 0 = no growth, -100 = all killed). As to conditions: 10 µM unless noted.
As to `CCOC(=O)C1C(C=C(C)C)C1(C)C` (centres undefined), the growth is 99.6% (inactive).
As to `O=C/C=C/c1ccco1`, the growth is 100% (inactive).
Take `Cn1cc(-c2csc(-c3cn(CCCCN4CCOCC4)c4ccc(F)cc34)n2)c2cccnc21`: the growth was 81.3% (inactive).
On the same count and under the same terms, for `CC(=O)Nc1nc2c(s1)C1=CC[C@H]3[C@@H]4CC[C@H](OC(C)=O)[C@@]4(C)CC[C@@H]3[C@@]1(C)CC2` the value was 70.8% (inactive).
Turning to `C[C@]12CC[C@H](O)C[C@@H]1CC[C@@H]1[C@@H]2CC[C@]2(C)OC(=O)CC[C@@H]12`, the growth is 85.6% (inactive).
Consider `C[C@]12CCc3sc(Nc4ccc(O)cc4)nc3C1=CC[C@@H]1[C@@H]2CC[C@]2(C)C(=O)CC[C@@H]12`, for which the growth is 35.9% (inactive).
As for `O=C(O)C(Br)CBr` (centres undefined), the growth is 92.9% (inactive).
For the compound `Cc1cc[c-]cc1.Fc1c[c-]c(-c2ccccn2)c(F)c1.N#CCC[PH+](CCC#N)c1ccccc1.[Pt+2]`, the growth was 40.7% (inactive).
Regarding `O=P(O)(Nc1ccccc1)Nc1ccccc1`, the growth is 103% (inactive).
Turning to `Cc1cc(N(CCCl)CCCl)ccc1C=Nc1ccc(-c2csc(-c3ccccc3)n2)cc1`, the growth was 91.3% (inactive).
Turning to `Oc1ccccc1C=NCCN=Cc1ccccc1O`, the growth was 110% (inactive).
With `COC12CC3(C)C(C4=CC(=O)OC4)CCC3(O)C3CCC4=CC(=O)CCC4(CO1)C32` (centres undefined), the growth is 99.9% (inactive).
On the same count and under the same terms, for `CC12CCC3C(CCC4CC(O)CCC43C)C1CCC2=O` (centres undefined) the value was 99.9% (inactive); for `COc1cc(-c2ccc(N)c(OC)c2)ccc1N`, 114% (inactive).
With `COc1ccn(C)c(=O)c1C#N`, the growth is 96.3% (inactive).
Turning to `CCCCCCCCCCCCCCCC[N+](C)(C)Cc1ccccc1`, the growth is 10.5% (inactive).
For `Cc1nc2ccccc2c(=O)n1-c1ccccc1F`, the growth was 93.2% (inactive).
For the compound `C[C@]12CC[C@H]3[C@@H](C[C@@H]4SC(Nc5ccccc5)=N[C@@]45C/C(=N/O)CC[C@]35C)[C@@H]1CCC2=O`, the growth was 46.7% (inactive).
For the compound `N#CCN(CC#N)[N+](=O)[O-]`, the growth is 109% (inactive).
For `O=C(O)c1ccccc1N(CCO)CCCl`, the growth is 101% (inactive).
In the case of `O=[N+]([O-])c1cc(Cl)c(Cl)cc1Cl`, the growth is 108% (inactive).
On the same count and under the same terms, for `CN1[C@@H](CC(=O)c2ccccc2)CCC[C@H]1CC(=O)c1ccccc1` the value was 93.3% (inactive); for `O=Cc1cn(Cc2ccccc2)c2ccccc12`, 85.8% (inactive); for `OCCN=Cc1c[nH]c2ccccc12`, 100% (inactive).
With `C=CC[PH+](c1ccccc1)c1ccccc1.C=CC[PH+](c1ccccc1)c1ccccc1.[Pt+2].[S-]c1nc2ccccc2[nH]1.[S-]c1nc2ccccc2[nH]1`, the growth is 2.64% (active).
The same measure, in the same setting: the value for `O=NN1CCCCC1` was 111% (inactive).
The same measure, in the same setting: for `COC(=O)C1=CCCN(C)C1` the value was 105% (inactive); for `CC[C@H](C)[C@H](NC(=O)[C@H]1CCCCN1C)C(=O)N(C)[C@H](C[C@@H](OC(C)=O)c1cccc(C(=O)N[C@@H](Cc2ccccc2)C[C@H](C)C(=O)OC)n1)C(C)C`, 12% (inactive); for `CC1(C)CN=C(NN=C(/C=C/c2ccc(C(F)(F)F)cc2)/C=C/c2ccc(C(F)(F)F)cc2)NC1`, -64% (active).
On to `Cc1ccc(P(=O)(O)O)cc1`, for which the growth is 110% (inactive).
As to `Nc1ccc2c(c1)Cc1cc(N)ccc1-2`, the growth was 99.7% (inactive).
Turning to `N#CCCc1ccccc1`, the growth is 107% (inactive).
On the same count and under the same terms, the value for `CNC(=O)O/N=C(\SC)C(=O)N(C)C` was 97.7% (inactive); that for `CCC1(CCSC#N)C(=O)NC(=O)NC1=O` was 102% (inactive); that for `Oc1ccccc1C=NCCN=Cc1ccccc1O.[Fe]` was 84.7% (inactive).
As for `CCCCCCCCCCCCCCCC[N+](C)(C)C`, the growth is 0.0915% (active).
For `C[N+]1(C)CCCC1c1cccnc1` (centres undefined), the growth was 104% (inactive).

For the next test, the system named is OVCAR-5 ovarian. Described as above. To be noted: 10 µM unless noted.
`CCOC(=O)C1C(C=C(C)C)C1(C)C` (centres undefined): the growth was 80.5% (inactive).
`O=C/C=C/c1ccco1`: the growth was 101% (inactive).
On to `Cn1cc(-c2csc(-c3cn(CCCCN4CCOCC4)c4ccc(F)cc34)n2)c2cccnc21`, for which the growth was 79.5% (inactive).
For the compound `CC(=O)Nc1nc2c(s1)C1=CC[C@H]3[C@@H]4CC[C@H](OC(C)=O)[C@@]4(C)CC[C@@H]3[C@@]1(C)CC2`, the growth was 92.7% (inactive).
Take `C[C@]12CC[C@H](O)C[C@@H]1CC[C@@H]1[C@@H]2CC[C@]2(C)OC(=O)CC[C@@H]12`: the growth was 93.7% (inactive).
On to `C[C@]12CCc3sc(Nc4ccc(O)cc4)nc3C1=CC[C@@H]1[C@@H]2CC[C@]2(C)C(=O)CC[C@@H]12`, for which the growth is 117% (inactive).
In the case of `O=C(O)C(Br)CBr` (centres undefined), the growth was 117% (inactive).
Still for that read-out and setting: the value for `Cc1cc[c-]cc1.Fc1c[c-]c(-c2ccccn2)c(F)c1.N#CCC[PH+](CCC#N)c1ccccc1.[Pt+2]` was 64.9% (inactive).
Consider `O=P(O)(Nc1ccccc1)Nc1ccccc1`, for which the growth is 90.1% (inactive).
As for `Cc1cc(N(CCCl)CCCl)ccc1C=Nc1ccc(-c2csc(-c3ccccc3)n2)cc1`, the growth was 120% (inactive).
For `Oc1ccccc1C=NCCN=Cc1ccccc1O`, the growth was 104% (inactive).
`COC12CC3(C)C(C4=CC(=O)OC4)CCC3(O)C3CCC4=CC(=O)CCC4(CO1)C32` (centres undefined): the growth is 99.5% (inactive).
Same read-out and setting: the value for `CC12CCC3C(CCC4CC(O)CCC43C)C1CCC2=O` (centres undefined) was 91.7% (inactive); that for `COc1cc(-c2ccc(N)c(OC)c2)ccc1N` was 94.4% (inactive).
On to `COc1ccn(C)c(=O)c1C#N`, for which the growth is 105% (inactive).
As for `CCCCCCCCCCCCCCCC[N+](C)(C)Cc1ccccc1`, the growth was 24.7% (inactive) and -62.5% (active).
`Cc1nc2ccccc2c(=O)n1-c1ccccc1F`: the growth is 102% (inactive).
Regarding `C[C@]12CC[C@H]3[C@@H](C[C@@H]4SC(Nc5ccccc5)=N[C@@]45C/C(=N/O)CC[C@]35C)[C@@H]1CCC2=O`, the growth was 99.7% (inactive).
Turning to `N#CCN(CC#N)[N+](=O)[O-]`, the growth is 103% (inactive).
The same measure, in the same setting: for `O=C(O)c1ccccc1N(CCO)CCCl` the value was 92.3% (inactive); for `O=[N+]([O-])c1cc(Cl)c(Cl)cc1Cl`, 110% (inactive) and 99.6% (inactive).
As for `CN1[C@@H](CC(=O)c2ccccc2)CCC[C@H]1CC(=O)c1ccccc1`, the growth is 101% (inactive).
For the compound `O=Cc1cn(Cc2ccccc2)c2ccccc12`, the growth was -20.3% (active).
As to `OCCN=Cc1c[nH]c2ccccc12`, the growth was 91% (inactive).
`C=CC[PH+](c1ccccc1)c1ccccc1.C=CC[PH+](c1ccccc1)c1ccccc1.[Pt+2].[S-]c1nc2ccccc2[nH]1.[S-]c1nc2ccccc2[nH]1`: the growth was -3.98% (active).
For `O=NN1CCCCC1`, the growth was 104% (inactive).
For `COC(=O)C1=CCCN(C)C1`, the growth was 94.9% (inactive).
Consider `CC[C@H](C)[C@H](NC(=O)[C@H]1CCCCN1C)C(=O)N(C)[C@H](C[C@@H](OC(C)=O)c1cccc(C(=O)N[C@@H](Cc2ccccc2)C[C@H](C)C(=O)OC)n1)C(C)C`, for which the growth is 39% (inactive).
As for `CC1(C)CN=C(NN=C(/C=C/c2ccc(C(F)(F)F)cc2)/C=C/c2ccc(C(F)(F)F)cc2)NC1`, the growth is -87.5% (active).
Regarding `Cc1ccc(P(=O)(O)O)cc1`, the growth is 114% (inactive).
As to `Nc1ccc2c(c1)Cc1cc(N)ccc1-2`, the growth is 107% (inactive).
Take `N#CCCc1ccccc1`: the growth is 98% (inactive).
`CNC(=O)O/N=C(\SC)C(=O)N(C)C`: the growth was 101% (inactive).
Turning to `CCC1(CCSC#N)C(=O)NC(=O)NC1=O`, the growth is 109% (inactive).
Turning to `Oc1ccccc1C=NCCN=Cc1ccccc1O.[Fe]`, the growth is 118% (inactive).
As for `CCCCCCCCCCCCCCCC[N+](C)(C)C`, the growth was -4.82% (active).
Consider `C[N+]1(C)CCCC1c1cccnc1` (centres undefined), for which the growth is 109% (inactive).

(Values after PubChem BioAssay (NCI).)
